The record followed here is PubChem BioAssay.

For assay [1], the system named is Human papillomavirus type 1a protein E7 (residues 44-93). Kind of assay: HPV1a E7 fragment binders on microarrays, primary screen, biochemical, small-molecule microarray, residues 44-93, 635 nm fluorescence (AID 1108).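 Further: E7 fragment applied at 1 µg/mL in TBST for 1 h at 4 C; score combines spot fluorescence with its signal to noise ratio.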 The conditions noted are these: small-molecule microarray binding, fluorescence 635 nm; higher = more signal.
Assay [2] in a line: modulators of HCV replicon luciferase signal, primary screen, HCV replication inhibitor project, Huh7 cells, luciferase reporter (AID 1109).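 Further: huh7 hepatoma cells harbouring a luciferase neomycin HCV replicon reporter; luciferase luminescence as measure of HCV replicon replication; test concentration not given here.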 The conditions noted are these: 48 h, higher = more signal. On the technique in general: Replicon systems follow genome replication, usually without infectious particles.
For assay [3], the target named is Left-right determination factor 2 (Homo sapiens) (UniProt O00292). The assay is described as follows: LEFTY2 binders on small-molecule microarrays, primary screen, biochemical, small-molecule microarray, 635 nm fluorescence scan (AID 1110). The conditions noted are these: LEFTY2 binding, higher = more signal.
Assay [4] concerns the target Calmodulin-1 (Homo sapiens) (UniProt P0DP23). Kind of assay: CALM1 binders on microarrays, EGTA buffer, profiling panel, biochemical, small-molecule microarray, Cy5-labelled CALM1 (AID 1111).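 Further: labelled calmodulin applied in Tris saline Tween buffer holding calcium plus EGTA and DTT.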 The conditions noted are these: Cy5-CALM1 binding fluorescence, higher = more signal.
Assay [5] shares this target. The assay is described as follows: calcium-bound CALM1 binders on microarrays, profiling panel, artefact control for SMM control-protein annotation, biochemical, small-molecule microarray, Cy5-labelled CALM1, plus calcium (AID 1112).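 Further: score merges spot fluorescence with signal to noise from triplicate slides.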 To be noted: Cy5-CALM1 binding fluorescence, higher = more signal.
Assay [6] in a line: small-molecule microarray binders of probe aWnt5a, primary screen, biochemical, biotinylated probe, 635/667 nm fluorescence (AID 1113).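 Further: score merges 667 nm fluorescence intensity with signal-to-noise per printed feature.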 To be noted: higher = more signal.
Assay [7] in a line: small-molecule microarray binders of probe aShh, primary screen, biochemical, biotinylated probe, 635/667 nm fluorescence (AID 1114).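 Further: probe is biotin-labelled aShh protein from a stem cell growth factor screen; measures binding of labelled protein to compounds printed on the slide; score merges feature fluorescence at 667 nm with signal-to-noise.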 The conditions noted are these: higher = more signal.
A short description of assay [8]: small-molecule microarray binders of probe aNog, primary screen, biochemical, biotinylated probe, 635/667 nm fluorescence (AID 1115).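 Further: probe is biotinylated aNog protein used at 0.15 µg/mL for 1 h at 4 C; z-score combines 667 nm fluorescence of each spot with its signal to noise.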 To be noted: higher = more signal.
For assay [9], the target named is Torsin-1A-interacting protein 1 (Homo sapiens) (UniProt Q5JTV8). Kind of assay: LAP1 binders from COS7 cell lysate, primary screen, small-molecule microarray, 635/667 nm fluorescence (AID 1116). To be noted: COS7-hLAP1 lysate binding, 635 nm fluorescence, higher = more signal.
Assay [10] has as its target Alpha-bungarotoxin (Bungarus multicinctus) (UniProt P60615). Kind of assay: alpha-bungarotoxin binders on microarray, profiling panel, artefact control for SMM control protein annotation, biochemical, small-molecule microarray, Alexa647 label, 635/667 nm fluorescence (AID 1117). The conditions noted are these: alpha-BTX-A647 binding fluorescence, higher = more signal.

Chain of Left-right determination factor 2 (Homo sapiens) (O00292 whole entry, looked up): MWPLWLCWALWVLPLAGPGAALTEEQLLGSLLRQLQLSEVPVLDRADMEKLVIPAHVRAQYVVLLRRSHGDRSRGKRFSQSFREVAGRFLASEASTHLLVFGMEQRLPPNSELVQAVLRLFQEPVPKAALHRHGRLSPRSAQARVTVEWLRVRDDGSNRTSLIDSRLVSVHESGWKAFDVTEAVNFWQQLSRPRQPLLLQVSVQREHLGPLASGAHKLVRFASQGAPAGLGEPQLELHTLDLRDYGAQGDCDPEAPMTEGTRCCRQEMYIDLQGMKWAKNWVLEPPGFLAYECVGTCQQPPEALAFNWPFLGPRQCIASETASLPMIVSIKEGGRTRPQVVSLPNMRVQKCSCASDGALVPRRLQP
Chain of Alpha-bungarotoxin (Bungarus multicinctus) (P60615 whole entry, looked up): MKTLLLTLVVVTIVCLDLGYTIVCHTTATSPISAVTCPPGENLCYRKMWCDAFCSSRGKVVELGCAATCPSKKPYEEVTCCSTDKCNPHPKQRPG
Chain of Torsin-1A-interacting protein 1 (Homo sapiens) (Q5JTV8 whole entry, looked up): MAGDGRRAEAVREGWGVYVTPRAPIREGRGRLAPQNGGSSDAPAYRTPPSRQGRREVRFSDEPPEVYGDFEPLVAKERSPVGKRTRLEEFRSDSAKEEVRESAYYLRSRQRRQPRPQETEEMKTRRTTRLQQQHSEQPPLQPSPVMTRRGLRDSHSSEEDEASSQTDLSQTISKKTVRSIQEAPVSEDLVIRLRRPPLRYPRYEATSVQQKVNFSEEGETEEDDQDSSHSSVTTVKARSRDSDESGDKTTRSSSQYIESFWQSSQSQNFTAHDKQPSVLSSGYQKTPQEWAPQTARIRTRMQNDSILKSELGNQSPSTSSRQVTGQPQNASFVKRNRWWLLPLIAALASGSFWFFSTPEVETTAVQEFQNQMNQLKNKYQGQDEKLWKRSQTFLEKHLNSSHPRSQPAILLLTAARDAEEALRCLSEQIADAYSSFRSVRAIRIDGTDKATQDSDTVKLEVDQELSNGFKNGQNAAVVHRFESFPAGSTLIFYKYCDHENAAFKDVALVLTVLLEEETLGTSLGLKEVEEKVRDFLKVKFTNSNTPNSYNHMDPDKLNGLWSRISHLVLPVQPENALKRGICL

Turning to `COc1cccc([C@@H]2[C@@H](C)CC[C@H]3C(=O)N4[C@H](c5cccc(OC)c5)[C@@H](C)CC[C@H]4C(=O)N23)c1`, the composite z-score in assay [1] is 0.27; in assay [3] it was 0.767; in assay [4] it was -0.2; in assay [5], -0.781; in [6], -0.0853; in [7], -0.2. For the same compound, the composite z-score in [8] was -0.0611; in [9] it was 0.37; in assay [10], 0.452. In assay [2], this compound yielded a z-score of 0.533.
On to `COc1ccc(CCNC(=O)[C@@]2(c3ccc([N+](=O)[O-])cc3)CC(=O)N(C(C)C)[C@@H]2c2ccc(CO)cc2)cc1`, for which the composite z-score in assay [1] is 0.0008; in assay [3], -1.6; in assay [4], -0.63; in assay [5], -0.0462; in assay [6], -0.129; in [7], 0.0557. For the same compound, the results for the composite z-score in assay [8], in [9] and in assay [10] were 0.132, 0.228 and -0.631, respectively. This compound also had a z-score in assay [2] of -0.309.
Consider `CC(=O)NCCCC[C@@H]1NC(=O)[C@@H]2C[C@H](C(=O)NCc3ccc(F)cc3)[C@H](c3cccc(OCCO)c3)N2C1=O`, for which the composite z-score in assay [1] is 0.843; in assay [3] it was -0.0566; in [4], -0.286; in assay [5], 0.0377; in [6], -0.0836; in assay [7], 0.0469. Further, the values for the composite z-score in [8], in [9] and in [10] were -0.183, 0.436 and -0.86, respectively. Besides, the z-score in assay [2] was -0.0901.
Regarding `O=C1OCC=C[C@H]2OC34C=CCN(Cc5ccccc5)C(=O)[C@H]3N(CCO)C(=O)[C@@H]4[C@@H]12` (stereo not given in full), the composite z-score is 0.257 in assay [1]; -0.864 in assay [3]; -0.289 in assay [4]; 0.822 in [5]; -0.144 in assay [6]; -0.134 in [7]. Also, the composite z-score in assay [8] is -0.182; in assay [9], -0.459; in [10], -0.38. In assay [2], this compound returned a z-score of -0.877.
For the compound `COC(=O)c1ccc(C#CC(NP(=O)(c2ccccc2)c2ccccc2)c2ccccc2)cc1` (stereo not given), the composite z-score in assay [1] was 1.39; in [3] it was -0.34; in assay [4], 1.92; in assay [5], 0.863; in assay [6] it was 0.0381; in assay [7], -0.519. Further, the composite z-score in assay [8] was found to be 1.59; in assay [9], 0.403; in assay [10], 2.89. In assay [2], the z-score was -0.173.
As to `O=C1O[C@@H](c2ccccc2)[C@@H](c2ccccc2)N2[C@@H](c3ccc(O)cc3)[C@]3(C(=O)Nc4ccc(C#CC5(O)CCCCCC5)cc43)[C@@H](C(=O)Nc3nc4ccccc4s3)[C@H]12`, the composite z-score in assay [1] is -0.423; in assay [3] it was 0.494; in assay [4], 0.395; in assay [5], 0.253; in assay [6], 0.245; in assay [7] it was -0.35. Besides, the results for the composite z-score in assay [8], in assay [9] and in assay [10] were 1.15, 1.18 and 1.91, respectively. Besides, in assay [2], the z-score was -0.56.
Take `C#CCNC(/C=C/c1ccccc1)CO` (stereo not given): the composite z-score in assay [1] is 0.105; in assay [3] it was 0.421; in assay [4] it was -0.0934; in assay [5] it was -0.448; in assay [6], -0.172; in assay [7] it was 0.0121. Moreover, the composite z-score was -0.0784 in assay [8], 0.296 in assay [9] and 0.331 in [10]. This compound came in with a z-score in [2] of 0.501.
For `NC(=O)NCC#Cc1ccc2c(c1)[C@]1(C(=O)N2)[C@H](c2ccccc2OCCO)N2[C@H](c3ccccc3)[C@H](c3ccccc3)OC(=O)[C@H]2[C@@H]1C(=O)N1CCN(c2ncccn2)CC1`, the composite z-score in [1] was 1.4; in [3], 0.235; in [4] it was 0.427; in assay [5] it was 0.263; in assay [6], -0.124; in assay [7], 0.399. Besides, the composite z-score in assay [8] is -0.582; in [9], 1.04; in assay [10] it was 0.959. The compound also displayed a z-score in [2] of -0.729.
For `CC(C)[Si](OCCCNS(=O)(=O)c1ccc(Br)cc1)(C(C)C)C(C)C`, the composite z-score in assay [1] is 0.186; in assay [3] it was 0.76; in [4], 1.19; in assay [5] it was -0.371; in [6] it was 0.037; in assay [7] it was -0.0553. Moreover, the composite z-score in assay [8] is 0.0379; in [9], 0.928; in [10] it was -0.249. In addition, the z-score in assay [2] was -2.89.
As for `Cc1ccc(S[C@]2(C(=O)NCCCN(C)C)CC(=O)N(Cc3ccccc3)[C@@H]2c2ccc(CO)cc2I)cc1`, the composite z-score in assay [1] is 0.544; in assay [3], -0.941; in [4] it was 0.453; in [5], 0.728; in [6], -0.091; in assay [7], 0.0756. In addition, the composite z-score was determined as 1.09 in [8], 0.0632 in assay [9] and 0.913 in [10]. In addition, in assay [2], the z-score was -2.94.
`C[C@@H]1NC(=O)CC=C[C@@H](C)[C@@H]2C=C[C@H](O)[C@@H](COC(=O)[C@H](C)NC(=O)CC=C[C@@H](C)[C@@H]3C=C[C@H](O)[C@@H](COC1=O)O3)O2`: the composite z-score was 0.0804 in [1]; 0.0183 in assay [3]; -0.417 in assay [4]; -0.0969 in [5]; -0.172 in [6]; -0.426 in assay [7]. For the same compound, the figures for the composite z-score in [8], in [9] and in [10] were -0.134, -0.166 and -0.64, respectively. The same compound returned a z-score in assay [2] of 0.128.
In the case of `O=C1O[C@@H](c2ccccc2)[C@@H](c2ccccc2)N2[C@@H](c3ccc(OCCO)cc3)[C@]3(C(=O)Nc4ccc(C#CCCO)cc43)[C@@H](C(=O)N3CCN(c4ncccn4)CC3)[C@H]12`, the composite z-score in assay [1] was found to be 1.44; in assay [3], 0.669; in [4] it was 0.732; in assay [5], 0.073; in [6], 0.0115; in [7], 0.151. Moreover, the composite z-score in [8] is -0.601; in [9], 0.842; in assay [10] it was 1.75. Besides, the z-score in [2] is -0.347.
`CCOC(=O)C1=C[C@@H](c2ccccc2)N(S(=O)(=O)c2ccc(C)cc2)[C@H]1c1ccc(F)cc1`: the composite z-score is 0.431 in assay [1]; 0.446 in [3]; 0.37 in [4]; 0.342 in [5]; -0.0718 in [6]; 0.0929 in [7]. Besides, the composite z-score in assay [8] worked out at 0.862; in assay [9], 0.904; in [10], 1.27. The z-score in [2] was -1.97.
